Assay results: PubChem BioAssay (Tox21)
Values without a mark were called inactive. Records with an inconclusive call do not appear. Where a call stands in place of a potency, no number is given. Activity calls are given as the source filed them. Unless noted, the call rests on the fitted dose curve; in most records, active means well fitted curve in the direction sought with a large enough effect in the repeat runs; inconclusive means weak or mixed curves; inactive means no such curve, though single readings can be large; an effect the other way counts as inactive or inconclusive. Where a SMILES comes first, the peptide text is derived from it.

Legend:
[1] = qHTS assay to identify small molecule agonists of the RXR signaling pathway - cell viability counter screen (AID 1159529); conditions: RXR-alpha-bla HEK293T viability, CellTiter-Glo, 16 h; series mostly up to 76.8 µM;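 further: HEK 293T cells carrying an RXR-alpha UAS beta-lactamase reporter; nearly all actives have a fitted effect of over 50% in size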
How it was run: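 In this parallel viability measure, GeneBLAzer RXR-alpha HEK 293T cells (2% charcoal-stripped FBS) were given a 5 hr preincubation, treated with compounds 16 hr at 37 C, and read by CellTiter-Glo luminescence.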

[2] = qHTS assay to identify small molecule antagonists of the retinoid acid receptor (RAR) signaling pathway - cell viability counter screen (AID 1159551); conditions: C3RL4 cells viability, ATP luminescence (CellTiter-Glo), 6 h; series mostly up to 92.4 µM; further: nearly all actives have a fitted effect of over 35% in size
How it was run: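 C3RL4 RARE-luciferase line; cpds + retinol 1 uM final, 6 h, 37 C/5% CO2; CellTiter-Glo ATP luminescence, 30 min RT.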

[3] = qHTS assay to identify small molecule antagonists of the retinoic acid receptor (RAR) signaling pathway (AID 1159552; further: nearly all actives have a fitted effect of over 50% in size); conditions: C3RL4 RARE luciferase reporter, retinol-stimulated, 6 h; series mostly up to 92.4 µM
How it was run: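 C3RL4 RARE-luc cells, overnight plating; retinol 1 uM final added right after compound; 6 hr 37 C; luciferase read at 30 min RT.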

[4] = qHTS assay to identify small molecule agonists of the retinoic acid receptor (RAR) signaling pathway (AID 1159553); conditions: C3RL4 RARE luciferase reporter, agonist, 6 h; series mostly up to 73.3 µM; further: potency means the concentration at half of the fitted maximal effect
How it was run: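 RARE-luc C3RL4 cells; overnight attachment 37 C/5% CO2; compound (DMSO) 6 hr; luciferase reagent, 30 min RT; luminescence read-out.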

[5] = qHTS assay to identify small molecule antagonists of the estrogen related receptor (ERR) signaling pathway from Tox21 library - cell viability counter screen (AID 1224834); conditions: ERR reporter cells viability, CellTiter-Fluor, 17.5 h; series mostly up to 92.4 µM; further: nearly all actives have a fitted effect of over 30% in size
How it was run: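 Multiplexed viability counter screen in ERR cells: 17.5 h compound exposure at 37 C, CellTiter-Fluor added, 30 min at 37 C/5% CO2, fluorescence read.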

[6] = biological target: Luciferin 4-monooxygenase (Photinus pyralis) (UniProt P08659); test: qHTS assay to identify small molecule inhibitors of firefly luciferase (AID 1224835); further: nearly all actives have a fitted effect of over 25% in size; further: potency means the concentration at half of the fitted maximal effect; conditions: purified P. pyralis luciferase, luminescence inhibition; series mostly up to 115 µM
Chain of Luciferin 4-monooxygenase (Photinus pyralis) (P08659 whole entry, looked up): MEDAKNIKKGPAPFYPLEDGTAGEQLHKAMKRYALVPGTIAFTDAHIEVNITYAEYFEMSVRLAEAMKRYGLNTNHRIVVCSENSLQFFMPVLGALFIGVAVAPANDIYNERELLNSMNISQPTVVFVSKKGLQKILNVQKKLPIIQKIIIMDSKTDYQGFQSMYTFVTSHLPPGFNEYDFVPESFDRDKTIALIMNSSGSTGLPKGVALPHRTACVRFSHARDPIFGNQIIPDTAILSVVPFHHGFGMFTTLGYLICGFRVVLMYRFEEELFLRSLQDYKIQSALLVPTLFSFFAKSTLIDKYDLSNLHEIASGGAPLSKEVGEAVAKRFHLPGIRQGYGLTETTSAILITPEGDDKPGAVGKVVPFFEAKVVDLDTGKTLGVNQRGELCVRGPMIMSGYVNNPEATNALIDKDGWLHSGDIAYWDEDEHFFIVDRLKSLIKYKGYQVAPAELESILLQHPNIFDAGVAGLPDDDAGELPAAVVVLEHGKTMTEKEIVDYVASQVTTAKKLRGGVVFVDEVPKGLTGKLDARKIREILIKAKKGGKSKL
How it was run: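 Biochemical qHTS: compounds run as interplate titrations against purified firefly enzyme, with D-luciferin and ATP each at its KM concentration. Light output recorded by CCD imaging.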

[7] = qHTS assay to identify small molecule agonists of the constitutive androstane receptor (CAR) signaling pathway - cell viability counter screen (AID 1224836); conditions: HepG2-CYP2B6-hCAR viability, CellTiter-Fluor, 23 h, PK11195 added to every well; series mostly up to 92.4 µM; further: nearly all actives have a fitted effect of over 45% in size
How it was run: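 Using CellTiter-Fluor, viability of HepG2 cells harbouring hCAR and CYP2B6-2.2kb was measured following 23 h incubation with a 15-concentration compound series plus PK11195 (0.75 uM final).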

[8] = qHTS assay to identify small molecule antagonists of the constitutive androstane receptor (CAR) signaling pathway - cell viability counter screen (AID 1224837); conditions: HepG2-CYP2B6-hCAR viability, CellTiter-Fluor, 23 h, co-treated with 50 nM CITCO; series mostly up to 92.4 µM; further: nearly all actives have a fitted effect of over 45% in size
How it was run: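 Read-out: CellTiter-Fluor fluorescence after 23 hr at 37 C/5% CO2. Cells: HepG2 double-stable for hCAR and CYP2B6-2.2kb. Compounds tested at 15 concentrations in the presence of CITCO, final concentration 50 nM.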

[9] = biological target: Nuclear receptor subfamily 1 group I member 3 (Homo sapiens) (UniProt Q14994); test: qHTS assay to identify small molecule antagonists of the constitutive androstane receptor (CAR) signaling pathway (AID 1224838); conditions: HepG2-CYP2B6-hCAR luciferase, CITCO-stimulated, 24 h; series mostly up to 92.4 µM;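 further: HepG2 cells stably expressing hCAR with CYP2B6 luciferase reporter stimulated by CITCO; nearly all actives have a fitted effect of over 40% in size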
Chain of Nuclear receptor subfamily 1 group I member 3 (Homo sapiens) (Q14994 whole entry, looked up): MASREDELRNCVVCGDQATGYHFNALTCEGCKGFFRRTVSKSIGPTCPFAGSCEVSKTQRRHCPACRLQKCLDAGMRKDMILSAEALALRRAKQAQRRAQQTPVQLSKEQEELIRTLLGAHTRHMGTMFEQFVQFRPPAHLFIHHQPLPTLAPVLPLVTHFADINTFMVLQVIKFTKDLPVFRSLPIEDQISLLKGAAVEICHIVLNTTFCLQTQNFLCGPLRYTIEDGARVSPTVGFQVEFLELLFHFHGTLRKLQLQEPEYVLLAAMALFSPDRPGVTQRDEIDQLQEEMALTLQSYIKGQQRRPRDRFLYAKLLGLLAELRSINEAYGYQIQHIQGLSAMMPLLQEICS
How it was run: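 Read-out: ONE-Glo luciferase luminescence after 30 min at room temperature. HepG2-CYP2B6-hCAR double-stable cells, compounds in 15-point titration plus 50 nM CITCO final, 24 h at 37 C/5% CO2.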

[10] = biological target: Nuclear receptor subfamily 1 group I member 3 (Homo sapiens) (UniProt Q14994); test: qHTS assay to identify small molecule agonists of the constitutive androstane receptor (CAR) signaling pathway (AID 1224839); conditions: HepG2 hCAR CYP2B6-luciferase, agonist mode, 24 h; series mostly up to 92.4 µM; further: nearly all actives have a fitted effect of over 15% in size; further: potency means the concentration at half of the fitted maximal effect;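 on activation: HepG2 cells stably carrying human CAR and a CYP2B6 luciferase reporter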
How it was run: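 Double-stable HepG2 cells (hCAR, CYP2B6-2.2kb) seeded 4 h before compound addition. Exposure 24 h with 0.75 uM PK11195 final. Luciferase detected by ONE-Glo.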

[11] = qHTS assay to identify small molecule agonists of H2AX (AID 1224845; active means well fitted activation curve with a large enough effect in the signal ratio in the repeat runs, not every such curve was filed as active; the % refers to the signal ratio); conditions: CHO-K1 phospho-H2AX Ser139 HTRF, 3 h; series mostly up to 154 µM
How it was run: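 Wild-type CHO-K1 cells, plated overnight, exposed 3hr at 37C to 15 concentrations (0.76% DMSO final). Lysed, then HTRF anti-pH2AX (S139) cryptate and anti-H2AX-d2 antibodies, 24 hr room temperature; 665/620 nm emission read.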

[12] = qHTS assay to identify small molecule agonists of the hypoxia (HIF-1) signaling pathway (AID 1224846; active means well fitted activation curve with a large enough effect in the signal ratio in the repeat runs, not every such curve was filed as active; the % refers to the signal ratio); conditions: HRE-bla ME-180 cells, beta-lactamase ratio, 17 h; series mostly up to 76.8 µM
How it was run: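 Beta-lactamase FRET read-out (CCF4-AM substrate) from ME-180 cells carrying an HRE-driven bla reporter, after 17 hrs compound exposure at 37C/5% CO2. Cells were seeded at 2,000 per well in 0.5% dialyzed FBS medium and preincubated 5 hrs.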

[13] = qHTS assay to identify small molecule agonists of H2AX - cell viability counter screen (AID 1224847; calls by dose curve; further: top concentration of the series differs between compounds; nearly all actives have a fitted effect of over 30% in size); conditions: CHO-K1 viability, CellTiter-Glo luminescence, 3 h; series mostly up to 154 µM
How it was run: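 Quantitative HTS viability measurement: CHO-K1 wild-type cells in serum (10% FBS) medium, short 3 hr drug exposure at 37C with 0.76% DMSO, CellTiter-Glo luminescent detection.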

[14] = qHTS RealTime-Glo MT Cell Viability Assay in HepG2 cells - 24 hour (AID 1224867); conditions: RealTime-Glo luminescence; series mostly up to 76.8 µM; further: nearly all actives have a fitted effect of over 50% in size
How it was run: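 Real-time, nonlytic viability: 600 HepG2 cells/well mixed with NanoLuc enzyme plus prosubstrate; 5 h settle, compound (DMSO) added by pintool; luminescence monitored over 40 h at 37 C.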

[15] = qHTS assay to identify small molecule antagonists of the estrogen related receptor signaling pathway with the pleiotropic PPARgamma coactivator (PGC) from Tox21 10K library - cell viability counter screen (AID 1224840; active means well fitted cell-killing curve with a large enough effect in the repeat runs, not every such curve was filed as active; further: nearly all actives have a fitted effect of over 40% in size); conditions: PGC/ERR reporter cells viability, CellTiter-Fluor, 17.5 h; series mostly up to 92.4 µM
How it was run: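 Fluorescence read-out of CellTiter-Fluor viability reagent, added after cells had been exposed to compound in DMSO for 17.5 h at 37 C; 30 min development at 37 C/5% CO2. Cells: PGC/ERR line, 2,000/well.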

[16] = qHTS assay to identify small molecule agonists of the hypoxia (HIF-1) signaling pathway - cell viability counter screen (AID 1224844; calls by dose curve; further: nearly all actives have a fitted effect of over 50% in size); conditions: HRE-bla ME-180 viability, CellTiter-Glo luminescence, 17 h; series mostly up to 76.8 µM
How it was run: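 CellTiter-Glo luminescence read-out, 30 min RT, taken in the same wells as the beta-lactamase HRE reporter assay; HRE-bla ME-180 cells, 0.5% dialyzed FBS, 17 hr compound treatment at 37C, 5% CO2.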

[17] = biological target: Thyrotropin receptor (Homo sapiens) (UniProt P16473); test: qHTS assay to identify small molecule agonists of the thyroid stimulating hormone receptor (TSHR) signaling pathway (AID 1224843; calls by dose curve; further: nearly all actives have a fitted effect of over 45% in size); conditions: TSHR-HEK293 cells, cAMP HTRF, agonist mode, 30 min; series mostly up to 92.4 µM
Chain of Thyrotropin receptor (Homo sapiens) (P16473 whole entry, looked up): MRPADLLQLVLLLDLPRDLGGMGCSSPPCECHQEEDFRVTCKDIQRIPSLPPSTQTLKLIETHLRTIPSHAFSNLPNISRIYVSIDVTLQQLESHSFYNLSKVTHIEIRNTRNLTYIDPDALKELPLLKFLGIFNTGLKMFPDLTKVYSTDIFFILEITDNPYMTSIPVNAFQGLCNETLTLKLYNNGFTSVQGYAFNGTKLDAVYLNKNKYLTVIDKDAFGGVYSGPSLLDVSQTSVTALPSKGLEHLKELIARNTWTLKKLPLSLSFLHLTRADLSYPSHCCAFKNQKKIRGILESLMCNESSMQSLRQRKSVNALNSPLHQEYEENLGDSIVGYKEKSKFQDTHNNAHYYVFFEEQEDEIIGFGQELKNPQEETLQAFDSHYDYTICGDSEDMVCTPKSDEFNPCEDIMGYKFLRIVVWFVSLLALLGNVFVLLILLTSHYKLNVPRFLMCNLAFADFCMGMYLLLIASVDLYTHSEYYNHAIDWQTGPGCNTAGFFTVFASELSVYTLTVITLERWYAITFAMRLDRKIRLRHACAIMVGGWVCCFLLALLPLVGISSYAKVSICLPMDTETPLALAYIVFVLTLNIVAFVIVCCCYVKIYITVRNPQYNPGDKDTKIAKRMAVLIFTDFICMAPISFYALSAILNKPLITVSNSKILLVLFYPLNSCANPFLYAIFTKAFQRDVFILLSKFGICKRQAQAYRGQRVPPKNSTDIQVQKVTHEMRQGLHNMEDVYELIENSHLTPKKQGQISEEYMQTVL
How it was run: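 HEK293/TSHR, 800 cells/well; cpd 30 min RT; add cAMP-d2 + anti-cAMP-cryptate, 1 h RT; fluorescence read on plate reader. 15-pt titration, n=3.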

[18] = qHTS assay to identify small molecule antagonists of the estrogen related receptor signaling pathway with the pleiotropic PPARgamma coactivator (PGC) from Tox21 10K library (AID 1224841; call rule not given here); conditions: PGC/ERR reporter cell line, ONE-Glo luciferase, 18 h; series mostly up to 92.4 µM
How it was run: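 Luminescence read-out (One-Glo luciferase reagent, 30 min at room temperature) from PGC/ERR cells exposed to DMSO-dissolved test compounds for 18 h at 37 C; cells, 2,000 per well, had been preincubated 6 h before compound transfer.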

[19] = qHTS assay to identify small molecule antagonists of the estrogen related receptor (ERR) signaling pathway from Tox21 library (AID 1224848); conditions: ERR reporter cell line, luciferase antagonist mode, 18 h; series mostly up to 92.4 µM; further: nearly all actives have a fitted effect of over 50% in size
How it was run: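 Compounds dissolved in DMSO are pin-transferred onto ERR reporter cells (2,000 per well) that have settled for 6 h at 37 C. Plates then incubate 18 h at 37 C before ONE-Glo luciferase reagent and a luminescence read 30 min later.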

[20] = qHTS assay to identify small molecule agonists of the estrogen related receptor (ERR) signaling pathway from Tox21 library (AID 1224849; calls by dose curve; further: nearly all actives have a fitted effect of over 15% in size); conditions: ERR reporter cell line, ONE-Glo luciferase, 18 h; at 92.4 µM (top of the series) unless noted
How it was run: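 Luminescence readout (ONE-Glo, 30 min RT) after 18 h compound exposure at 37 C of NTP-supplied ERR reporter cells; cells were plated 6 h before compound addition by pin tool.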

Row | SMILES | outcome [1] | outcome [2] | outcome [3] | Potency [4] | outcome [5] | Potency [6] | outcome [7] | outcome [8] | Potency [9] | Potency [10] | outcome [11] | outcome [12] | outcome [13] | outcome [14] | outcome [15] | outcome [16] | outcome [17] | outcome [18] | Potency [19] | activity change, positive = activation [20]
1 | C=CCCCCCCCCC(=O)OCCCC | inactive | inactive | inactive | inactive | inactive | inactive | inactive | inactive | inactive | inactive | inactive | inactive | inactive | inactive |  |  |  |  |  | 
2 | CC(C)c1ccc(C=O)cc1 | inactive | inactive | inactive | inactive | inactive | inactive | inactive | inactive |  | inactive | inactive | inactive |  | inactive | inactive | inactive |  |  |  | 
3 | CCCCCC/C=C/C(=O)OC | inactive | inactive | inactive | inactive | inactive | inactive | inactive | inactive |  |  | inactive | inactive | inactive | inactive | inactive | inactive | inactive |  |  | 
4 | C[C@]12CCC(=O)C=C1CC[C@H]1[C@@H]3CC[C@](O)(C(=O)CO)[C@@]3(C)C[C@H](O)[C@@]12F | inactive | inactive | inactive | inactive | inactive | inactive | inactive | inactive |  | inactive | inactive | inactive | inactive | inactive | inactive | inactive | inactive |  |  | 
5 | O=C1CCC(=O)N1Cl | inactive | inactive | inactive | inactive | inactive | inactive | inactive | inactive |  | inactive | inactive | inactive |  | inactive | inactive | inactive |  |  |  | 
6 | CC(=O)N[C@@H](CO)C(=O)N[C@@H](CC(=O)O)C(=O)N[C@@H](CCCCN)C(=O)N1CCC[C@H]1C(=O)O (Ac-SDKP-OH) | inactive | inactive | inactive | inactive | inactive | inactive | inactive | inactive |  | inactive | inactive | inactive | inactive | inactive |  | inactive |  |  |  | 
7 | O=Cc1cc2ccccc2o1 | inactive | inactive | inactive | inactive | inactive | inactive | inactive | inactive | inactive | inactive | inactive | inactive | inactive | inactive |  | inactive | inactive |  |  | 
8 | CCCCCCCCCCCCCBr | inactive | inactive | inactive | inactive | inactive | inactive | inactive | inactive |  | inactive | inactive | inactive |  | inactive | inactive | inactive |  | inactive | inactive | 3.01%
9 | CCCc1ccc(O)cc1 | inactive | inactive | inactive | inactive | inactive | inactive | inactive | inactive | inactive | inactive | inactive | inactive | inactive | inactive |  |  |  |  |  | 
10 | c1ccc(B(c2ccccc2)c2ccccc2)cc1 | inactive | inactive | inactive | 54.4 µM (active) | inactive | 31.7 µM (active) | inactive | inactive |  | 48.5 µM (active) | inactive | inactive | inactive | inactive |  | inactive |  | inactive | inactive | 
11 | Cc1ccc2c(c1)C(=O)c1ccccc1C2=O | inactive | inactive | inactive | 4.31 µM (active) | inactive | 14.1 µM (active) | inactive | inactive |  | 27.2 µM (active) |  | inactive | inactive | inactive | inactive |  | inactive |  |  | 
12 | CC(C)(C)NC[C@H](O)COc1cccc2c1CCCC2=O | inactive | inactive | inactive | inactive | inactive | inactive | inactive | inactive |  | inactive | inactive |  | inactive | inactive |  | inactive |  | inactive | inactive | 4.14% [at 42.5 µM]
13 | C=CCOC(=O)CCCCCC | inactive | inactive | inactive | inactive | inactive | inactive | inactive | inactive |  | inactive | inactive | inactive |  | inactive | inactive | inactive | inactive |  |  | 
14 | O=C(CN1CCNCC1)NC1CCCCC1 | inactive | inactive | inactive | inactive | inactive | inactive | inactive | inactive |  | inactive | inactive | inactive | inactive | inactive | inactive | inactive | inactive |  |  | 
15 | O=C(O)c1cc2ccccc2nc1C(=O)O | inactive | inactive | inactive | inactive | inactive | inactive | inactive | inactive |  | inactive | inactive | inactive | inactive | inactive |  | inactive | inactive |  |  | 
16 | Cc1c(N)cccc1Cl | inactive | inactive | inactive | inactive | inactive | inactive | inactive | inactive |  | inactive | inactive | inactive |  | inactive | inactive | inactive | inactive |  |  | 
